EPAC2 antag: antagonists of human EPAC2; Q8WZA2; EPAC2 GEF exchange of Rap1B-BODIPY-GDP, fluorescence; Potency, µM (titrated, usually from 114 µM), for inactives: at the top dose activity, negative = inhibition, hits mostly inhibitors; 0.18% of 360,000 active; AID 720708; note: % is set by controls: 0 for no effect and ±100 for the full control effect; nearly all actives have a fitted effect of over 45% in size
EPAC1 antagonist: antagonists of human EPAC1 | Potency, µM (doses to about 115 µM), inactives show at the highest dose activity change, negative = inhibition, most hits filed as inhibitors | 0.14% of 360,000 active | EPAC1 GEF assay, Rap1b-BODIPY-GDP exchange fluorescence | AID 720709 | O95398;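 note: plate controls were vehicle for no effect and positive control for full effect; nearly all actives have a fitted effect of over 50% in size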
Rango dissoc inh: inhibition of RanGTP-driven Rango-importin beta dissociation | AID 540253 | 0.071% of 340,000 active | Biochemical FRET Rango-importin beta, RanGTP-induced dissociation | Potency, µM (series often up to 46.1 µM), for the others: top-dose activity change, negative = inhibition; calls by dose curve; note: % of control where 0% means no effect; nearly all actives have a fitted effect of over 45% in size
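Rango/importin beta premix (0.1/0.25 uM final), PBS + 1 mM DTT + 0.02% Tween-20 + 0.1% BSA; cpd 5 min RT; FRET pre-read; + RanGTP-RCC1 (0.6 uM Ran, 2 mM GTP, 0.2 uM RCC1); 45 min RT; FRET post-read, ex 430, em 486/530 nm.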
EPAC1 ag: activates human EPAC1 exchange factor; EPAC1 agonist qHTS, biochemical assay; response scale: 100% = response to 6.5 mM cAMP; 0.073% of 360,000 active; Potency, µM (titrated, usually from 154 µM), inactives show at the highest dose activation, hits mostly activators; AID 720707; note: nearly all actives have a fitted effect of over 60% in size
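Nucleotide exchange assay: 100 nM EPAC1 with 250 nM Rap1B loaded with BODIPY-GDP and 50 uM GDP, room temperature. Fluorescence (480/540 nm) read every 5 min for 30 min; signal change normalized to 6.5 mM cAMP as full agonist.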
EPAC2 ag: activates human EPAC2 exchange factor. 0.079% of 360,000 active. EPAC2 activation, biochemical qHTS; response scale: 100% = 6.5 mM cAMP response. Potency, µM (doses to about 154 µM), without a hit: at the highest dose activation, actives largely listed as activators; note: nearly all actives have a fitted effect of over 50% in size
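EPAC2 (100 nM) mixed with Rap1B loaded with BODIPY-GDP (250 nM) plus 50 uM unlabeled GDP; compounds pinned in, 5 min RT, then read every 5 min for 30 min (ex 480, em 540 nm). Normalized to cAMP control.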
Rango complex inh: inhibitors of Rango-importin beta complex formation; Q14974; Rango CFP/YFP FRET sensor + importin beta, 45 min; Potency, µM (highest dose often 92.2 µM), without a hit: at the top dose inhibition of complex formation; 0.031% of 340,000 active; AID 540263; calls by dose curve;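 note: 0% = DMSO wells and 100% = buffer wells lacking importin beta; nearly all actives have a fitted effect of over 15% in size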
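FRET biosensor Rango (snurportin 1 IBB between N-terminal EYFP and C-terminal Cerulean), 50 nM in PBS/1 mM DTT/0.02% Tween-20/0.1% BSA, preincubated 5 min RT with compound; 0.125 microM importin beta added, 45 min RT, CFP/YFP FRET ratio read.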
The depositor's hits bear a star; ? = inconclusive. A selection: hits, their analogues and other compounds. The true share with any hit is near 0.43%. Unless noted, calls come from the whole dose curve; as a rule, active = well fitted curve in the direction sought with a large enough effect; inconclusive = small, poorly fitted or top-dose-only effect, or another doubt; inactive = no such curve, though single readings can be large; an effect the other way counts as inactive or inconclusive. Potency is the fitted concentration of half-maximal effect.

SMILES | EPAC2 antag | EPAC1 antagonist | Rango dissoc inh | EPAC1 ag | EPAC2 ag | Rango complex inh
O=c1cc(-c2ccc(O)c(O)c2)oc2cc(O)cc(O)c12 | 2% | 45µM* | ? | -22% | 6% | ?
Cc1cc(C=C2C(=O)NC(=O)NC2=O)c(C)n1-c1ccc2c(c1)OCO2 | 11% | -7% | -21% | -49% | -8% | ?
O=[N+]([O-])c1ccc(N2CCCCCC2)c2nonc12 | 42% | 67% | ? | 100µM* | 100µM* | ?
Cc1cc(C=C2C(=O)NC(=S)NC2=O)c(C)n1-c1ccc2c(c1)OCO2 | -5% | 56µM* | 20% | -6% | -1% | 6%
O=c1cc(C(F)(F)F)c2cc3c4c(c2o1)CCCN4CCC3 | 21% | 99% | ? | ? | 45µM* | ?
CCOc1ccc(N2C(=O)/C(=C/c3ccco3)C(=O)NC2=S)cc1 | ? | 11µM* | -16% | -3% | 3% | ?
O=Cc1c(C(=O)O)n(Cc2ccc(Cl)cc2)c2ccccc12 | 104% | 71% | ? | 45µM* | -57% | ?
C=CCn1c(-c2ccc([N+](=O)[O-])cc2)n[nH]c1=S | -11% | ? | 3% | 3% | 1% | -3%
Cc1c(NS(=O)(=O)c2ccccc2)ccc([N+](=O)[O-])c1Cl | 40µM* | -29% | 3% | -6% | -1% | -1%
N=C1/C(=C\c2ccc(OC(=O)c3ccccc3Cl)cc2)C(=O)N=C2SC(N3CCOCC3)=NN12 | -10% | ? | -23% | -5% | 4% | ?
O=[N+]([O-])c1ccc(N2CCCCC2)c2ncccc12 | -21% | -27% | -13% | 8% | 22% | 0%
CCN(CC)c1ccc(N=Cc2c(O)n(CCC3=CCCCC3)c(=O)[nH]c2=O)cc1 | 56µM* | 7% | ? | 5% | ? | ?
CCOC(=O)c1cc(C)sc1/N=C/C1C(=O)NC(=S)NC1=O | ? | -2% | -24% | 0% | 11% | ?
CCOC(=O)c1c(/N=C/C2C(=O)NC(=S)NC2=O)sc2c1CCC2 | 5% | -17% | 9.2µM* | 9% | 5% | ?
Cc1c(C=O)c2ccccc2n1Cc1ccccc1 | 0% | -14% | 7% | 12% | 5% | -7%
COC(=O)c1ccc(COC(=O)c2nn(C)c(=O)c3ccccc23)cc1 | -13% | ? | 4% | -7% | 6% | -2%
CC(=O)Nc1ccc(N(C(=O)Cn2nnc3ccccc32)C(C(=O)NC2CCCC2)c2ccc(O)c(O)c2)cc1 (stereo not given) | -4% | ? | -12% | 6% | 3% | ?
O=[N+]([O-])c1cc([As](=O)(O)c2ccc(O)c([N+](=O)[O-])c2)ccc1O | 18µM* | 10% | 14% | -4% | -1% | 0%
